Assay results reported in publication PMC5540273 (PLoS ONE, 2017).
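Further: KINOMEscan kinase panel screen.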

These compounds were tested on PIK3CA. Conditions: concentration: 1 μM, replicates: in singlicate; n = 1.
With `Cc1cccc(-c2nc(Nc3ccc4ncsc4c3)c3ccccc3n2)n1` [GW867588] the “%Inh” value was 0%.
`CCc1nc(-c2cccc(C)c2)c(-c2ccnc(NCc3ccccc3)c2)s1` was tested, and the “%Inh” value was 0%.
`COc1cc2ncn(-c3cc(OCc4sccc4Cl)c(C(N)=O)s3)c2cc1OC` [GSK448459] was tested, and the “%Inh” value was 0%.
In the case of `Cc1c2ccc(N(C)c3ccnc(Nc4cccc(S(N)(=O)=O)c4)n3)cc2nn1Cc1ccccc1.Cl.Cl` [GW787226], the “%Inh” value was 0%.
`Nc1nc(-c2ccc3c(N)n[nH]c3c2)cc(N2CCCC2)n1` [GSK2227430] was tested, and the “%Inh” value was 0%.
For `COCCNC(=O)c1ccc(-c2cc(C(=O)NC3CC3)cc(F)c2C)cc1` [GW868318], the “%Inh” value was 28%.
In the case of `COc1ccc(Nc2nccc(N3CCC(NC(=O)Nc4cc(C)ccc4C)C3)n2)cc1` (stereo not shown) [GSK1379741], the “%Inh” value was 0%.
In the case of `COc1ccc(CNC(=O)NC2CCN(c3ccnc(Nc4ccc(OC)cc4)n3)C2)cc1` (stereo not shown) [GSK1379727], the “%Inh” value was 0%.
For `COc1ccc(Nc2ncc(C#N)c(Nc3ccccc3C(N)=O)n2)cc1N1CCN(C)CC1.Cl` [GSK1558669], the “%Inh” value was 0%.
`O=c1cc(N2CCOCC2)nc2n(Cc3cccc(C(F)(F)F)c3)ccn12` [GSK2297543] was tested, and the “%Inh” value was 0%.
For `NS(=O)(=O)c1cccc(-c2ccc3nccc(-c4cccc(S(N)(=O)=O)c4)c3c2)c1` [GW867253], the “%Inh” value was 38%.
With `c1ccc(-c2cc(-c3c[nH]nc3-c3ccccn3)ccn2)cc1` [GW576604] the “%Inh” value was 0%.
For `Cc1nnc(-c2ccc(C)c(-c3ccc(C(=O)Nc4ccc(NS(C)(=O)=O)cc4)cc3)c2)o1` [GW702865], the “%Inh” value was 0%.
